Reference: PMC10812921, “Transcriptional Coactivator BOB1 (OBF1, OCA-B) Modulates the Specificity of DNA Recognition by the POU-Domain Factors OCT1 and OCT2 in a Monomeric Configuration”

What was measured:
POU1 (OCT1 POU domain) = POU1 (OCT1 POU domain) (human, UniProt P14859 260-458); test: EMSA-SELEX-seq; no BOB1; 20 mM Tris-HCl pH 7.6, 140 mM NaCl, 10% glycerol, 0.5 mM EDTA, 0.05% Triton X-100, 0.1 mg/mL BSA, 0.1 mg/mL poly(dI-dC), 5 mM DTT, room temperature, 20 min; high values mean tight binding; conditions: protein: recombinant; dsDNA, one strand shown
Sequence of POU1 (OCT1 POU domain) (P14859 260-458): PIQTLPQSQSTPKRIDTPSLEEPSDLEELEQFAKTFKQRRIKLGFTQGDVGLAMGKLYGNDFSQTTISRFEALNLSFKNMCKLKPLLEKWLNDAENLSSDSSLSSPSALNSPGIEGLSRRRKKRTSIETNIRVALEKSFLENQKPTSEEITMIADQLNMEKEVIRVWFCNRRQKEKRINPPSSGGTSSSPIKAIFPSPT
Procedure, shortened: (§1)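 Binding preference is the percentage of sequenced 8-mers matching a motif pattern. Tagged POU-domain proteins expressed in E. coli BL21 were purified under denaturing conditions and renatured. For binding, 30 ng protein met 300 ng of a PCR-amplified double-stranded random 35-nt library, with or without 28 ng coactivator protein, in 20 μL Tris–HCl pH 7.6 binding buffer for 20 min at RT. Complex bands were cut from native 6% PAGE, eluted and PCR-amplified over four rounds, then Illumina-sequenced.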

POU2 (OCT2 POU domain) = target: T1, POU2 (OCT2 POU domain) (human, UniProt P09086 175-386); test: as above; conditions: protein: recombinant; dsDNA, one strand shown
T1 sequence: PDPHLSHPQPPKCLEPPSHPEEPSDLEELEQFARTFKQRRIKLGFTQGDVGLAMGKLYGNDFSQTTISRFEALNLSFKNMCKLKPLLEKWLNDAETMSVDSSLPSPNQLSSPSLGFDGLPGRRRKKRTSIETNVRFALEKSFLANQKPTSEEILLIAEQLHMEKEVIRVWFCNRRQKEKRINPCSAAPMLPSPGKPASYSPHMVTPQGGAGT
Procedure, shortened: as §1

[1] = target: POU1 (OCT1 POU domain);BOB1 (OBF1, OCA-B) (human;human, UniProt P14859;Q16633 260-458;1-256, |); test: EMSA-SELEX-seq; with BOB1 (ternary complex band); 20 mM Tris-HCl pH 7.6, 140 mM NaCl, 10% glycerol, 0.5 mM EDTA, 0.05% Triton X-100, 0.1 mg/mL BSA, 0.1 mg/mL poly(dI-dC), 5 mM DTT, room temperature, 20 min; high values mean tight binding; conditions: protein: recombinant;recombinant; copies: 1;1; dsDNA, one strand shown
Procedure, shortened: as §1

[2] = target: T2, POU2 (OCT2 POU domain);BOB1 (OBF1, OCA-B) (human;human, UniProt P09086;Q16633 175-386;1-256, |); test: as above; conditions: protein: recombinant;recombinant; copies: 1;1; dsDNA, one strand shown
T2 sequence 1: T1 sequence
T2 sequence 2: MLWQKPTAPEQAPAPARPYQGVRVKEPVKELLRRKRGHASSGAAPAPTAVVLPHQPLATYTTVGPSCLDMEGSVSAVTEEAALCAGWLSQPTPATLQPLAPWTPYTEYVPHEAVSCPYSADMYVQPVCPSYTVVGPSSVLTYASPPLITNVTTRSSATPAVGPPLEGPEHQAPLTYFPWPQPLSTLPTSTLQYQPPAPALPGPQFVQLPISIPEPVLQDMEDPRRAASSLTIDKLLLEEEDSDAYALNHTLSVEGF
Procedure, shortened: as §1

ATATAAAT
binding signal (POU1 (OCT1 POU domain)): 0.16 % of ANNNNAAN 8-mers | binding signal (POU2 (OCT2 POU domain)): 0.222 % of ANNNNAAN 8-mers | binding signal [1]: 0.108 % of ANNNNAAN 8-mers | binding signal [2]: 0.116 % of ANNNNAAN 8-mers

ATAGAAAG
binding signal (POU1 (OCT1 POU domain)): 0.0461 % of ANNNNAAN 8-mers | binding signal (POU2 (OCT2 POU domain)): 0.0598 % of ANNNNAAN 8-mers | binding signal [1]: 0.0546 % of ANNNNAAN 8-mers | binding signal [2]: 0.0487 % of ANNNNAAN 8-mers

ATAGCAAC
binding signal (POU1 (OCT1 POU domain)): 0.0183 % of ANNNNAAN 8-mers | binding signal (POU2 (OCT2 POU domain)): 0.0184 % of ANNNNAAN 8-mers | binding signal [1]: 0.0207 % of ANNNNAAN 8-mers | binding signal [2]: 0.0405 % of ANNNNAAN 8-mers

AAGGGAAA
binding signal (POU1 (OCT1 POU domain)): 0.196 % of ANNNNAAN 8-mers | binding signal (POU2 (OCT2 POU domain)): 0.146 % of ANNNNAAN 8-mers | binding signal [1]: 0.255 % of ANNNNAAN 8-mers | binding signal [2]: 0.136 % of ANNNNAAN 8-mers

AGCGAAAA
binding signal (POU1 (OCT1 POU domain)): 0.0389 % of ANNNNAAN 8-mers | binding signal (POU2 (OCT2 POU domain)): 0.0386 % of ANNNNAAN 8-mers | binding signal [1]: 0.0418 % of ANNNNAAN 8-mers | binding signal [2]: 0.033 % of ANNNNAAN 8-mers

AGCCGAAG
binding signal (POU1 (OCT1 POU domain)): 0.0168 % of ANNNNAAN 8-mers | binding signal (POU2 (OCT2 POU domain)): 0.0201 % of ANNNNAAN 8-mers | binding signal [1]: 0.0195 % of ANNNNAAN 8-mers | binding signal [2]: 0.0182 % of ANNNNAAN 8-mers

AGAGAAAC
binding signal (POU1 (OCT1 POU domain)): 0.0221 % of ANNNNAAN 8-mers | binding signal (POU2 (OCT2 POU domain)): 0.0247 % of ANNNNAAN 8-mers | binding signal [1]: 0.0332 % of ANNNNAAN 8-mers | binding signal [2]: 0.0231 % of ANNNNAAN 8-mers

AATAGAAC
binding signal (POU1 (OCT1 POU domain)): 0.0381 % of ANNNNAAN 8-mers | binding signal (POU2 (OCT2 POU domain)): 0.0541 % of ANNNNAAN 8-mers | binding signal [1]: 0.0382 % of ANNNNAAN 8-mers | binding signal [2]: 0.0462 % of ANNNNAAN 8-mers

AGCGGAAC
binding signal (POU1 (OCT1 POU domain)): 0.0183 % of ANNNNAAN 8-mers | binding signal (POU2 (OCT2 POU domain)): 0.0224 % of ANNNNAAN 8-mers | binding signal [1]: 0.0129 % of ANNNNAAN 8-mers | binding signal [2]: 0.0157 % of ANNNNAAN 8-mers

AAAAAAAA
binding signal (POU1 (OCT1 POU domain)): 0.11 % of ANNNNAAN 8-mers | binding signal (POU2 (OCT2 POU domain)): 0.193 % of ANNNNAAN 8-mers | binding signal [1]: 0.174 % of ANNNNAAN 8-mers | binding signal [2]: 0.13 % of ANNNNAAN 8-mers

AGCTTAAT
binding signal (POU1 (OCT1 POU domain)): 0.0645 % of ANNNNAAN 8-mers | binding signal (POU2 (OCT2 POU domain)): 0.0972 % of ANNNNAAN 8-mers | binding signal [1]: 0.0449 % of ANNNNAAN 8-mers | binding signal [2]: 0.0578 % of ANNNNAAN 8-mers

AGATCAAG
binding signal (POU1 (OCT1 POU domain)): 0.0305 % of ANNNNAAN 8-mers | binding signal (POU2 (OCT2 POU domain)): 0.0397 % of ANNNNAAN 8-mers | binding signal [1]: 0.0273 % of ANNNNAAN 8-mers | binding signal [2]: 0.0272 % of ANNNNAAN 8-mers

AGTGTAAA
binding signal (POU1 (OCT1 POU domain)): 0.0576 % of ANNNNAAN 8-mers | binding signal (POU2 (OCT2 POU domain)): 0.0667 % of ANNNNAAN 8-mers | binding signal [1]: 0.0687 % of ANNNNAAN 8-mers | binding signal [2]: 0.052 % of ANNNNAAN 8-mers

ATGTGAAA
binding signal (POU1 (OCT1 POU domain)): 0.0671 % of ANNNNAAN 8-mers | binding signal (POU2 (OCT2 POU domain)): 0.0748 % of ANNNNAAN 8-mers | binding signal [1]: 0.0687 % of ANNNNAAN 8-mers | binding signal [2]: 0.0718 % of ANNNNAAN 8-mers

ATCCTAAT
binding signal (POU1 (OCT1 POU domain)): 0.0614 % of ANNNNAAN 8-mers | binding signal (POU2 (OCT2 POU domain)): 0.0944 % of ANNNNAAN 8-mers | binding signal [1]: 0.0499 % of ANNNNAAN 8-mers | binding signal [2]: 0.0693 % of ANNNNAAN 8-mers

ACTAAAAT
binding signal (POU1 (OCT1 POU domain)): 0.0805 % of ANNNNAAN 8-mers | binding signal (POU2 (OCT2 POU domain)): 0.0714 % of ANNNNAAN 8-mers | binding signal [1]: 0.0663 % of ANNNNAAN 8-mers | binding signal [2]: 0.0528 % of ANNNNAAN 8-mers

AGCGGAAT
binding signal (POU1 (OCT1 POU domain)): 0.0622 % of ANNNNAAN 8-mers | binding signal (POU2 (OCT2 POU domain)): 0.0725 % of ANNNNAAN 8-mers | binding signal [1]: 0.0546 % of ANNNNAAN 8-mers | binding signal [2]: 0.0636 % of ANNNNAAN 8-mers

ATTAGAAA
binding signal (POU1 (OCT1 POU domain)): 0.0995 % of ANNNNAAN 8-mers | binding signal (POU2 (OCT2 POU domain)): 0.106 % of ANNNNAAN 8-mers | binding signal [1]: 0.0738 % of ANNNNAAN 8-mers | binding signal [2]: 0.0892 % of ANNNNAAN 8-mers

ATATGAAT
binding signal (POU1 (OCT1 POU domain)): 0.243 % of ANNNNAAN 8-mers | binding signal (POU2 (OCT2 POU domain)): 0.316 % of ANNNNAAN 8-mers | binding signal [1]: 0.122 % of ANNNNAAN 8-mers | binding signal [2]: 0.141 % of ANNNNAAN 8-mers

ATCAGAAG
binding signal (POU1 (OCT1 POU domain)): 0.0271 % of ANNNNAAN 8-mers | binding signal (POU2 (OCT2 POU domain)): 0.0363 % of ANNNNAAN 8-mers | binding signal [1]: 0.0359 % of ANNNNAAN 8-mers | binding signal [2]: 0.033 % of ANNNNAAN 8-mers

AGTAAAAA
binding signal (POU1 (OCT1 POU domain)): 0.0911 % of ANNNNAAN 8-mers | binding signal (POU2 (OCT2 POU domain)): 0.0679 % of ANNNNAAN 8-mers | binding signal [1]: 0.103 % of ANNNNAAN 8-mers | binding signal [2]: 0.0578 % of ANNNNAAN 8-mers

ATACAAAG
binding signal (POU1 (OCT1 POU domain)): 0.0984 % of ANNNNAAN 8-mers | binding signal (POU2 (OCT2 POU domain)): 0.0938 % of ANNNNAAN 8-mers | binding signal [1]: 0.139 % of ANNNNAAN 8-mers | binding signal [2]: 0.09 % of ANNNNAAN 8-mers

ACCACAAT
binding signal (POU1 (OCT1 POU domain)): 0.0179 % of ANNNNAAN 8-mers | binding signal (POU2 (OCT2 POU domain)): 0.0178 % of ANNNNAAN 8-mers | binding signal [1]: 0.0199 % of ANNNNAAN 8-mers | binding signal [2]: 0.0215 % of ANNNNAAN 8-mers

AGAGTAAT
binding signal (POU1 (OCT1 POU domain)): 0.0648 % of ANNNNAAN 8-mers | binding signal (POU2 (OCT2 POU domain)): 0.0777 % of ANNNNAAN 8-mers | binding signal [1]: 0.0499 % of ANNNNAAN 8-mers | binding signal [2]: 0.0537 % of ANNNNAAN 8-mers

ACGCCAAT
binding signal (POU1 (OCT1 POU domain)): 0.0137 % of ANNNNAAN 8-mers | binding signal (POU2 (OCT2 POU domain)): 0.0184 % of ANNNNAAN 8-mers | binding signal [1]: 0.0195 % of ANNNNAAN 8-mers | binding signal [2]: 0.0256 % of ANNNNAAN 8-mers

ATGCGAAT
binding signal (POU1 (OCT1 POU domain)): 0.124 % of ANNNNAAN 8-mers | binding signal (POU2 (OCT2 POU domain)): 0.165 % of ANNNNAAN 8-mers | binding signal [1]: 0.0901 % of ANNNNAAN 8-mers | binding signal [2]: 0.128 % of ANNNNAAN 8-mers

AGCGAAAG
binding signal (POU1 (OCT1 POU domain)): 0.0248 % of ANNNNAAN 8-mers | binding signal (POU2 (OCT2 POU domain)): 0.0242 % of ANNNNAAN 8-mers | binding signal [1]: 0.0332 % of ANNNNAAN 8-mers | binding signal [2]: 0.0239 % of ANNNNAAN 8-mers

ACAAAAAA
binding signal (POU1 (OCT1 POU domain)): 0.0656 % of ANNNNAAN 8-mers | binding signal (POU2 (OCT2 POU domain)): 0.0621 % of ANNNNAAN 8-mers | binding signal [1]: 0.0808 % of ANNNNAAN 8-mers | binding signal [2]: 0.0528 % of ANNNNAAN 8-mers

AAGCGAAA
binding signal (POU1 (OCT1 POU domain)): 0.0358 % of ANNNNAAN 8-mers | binding signal (POU2 (OCT2 POU domain)): 0.0391 % of ANNNNAAN 8-mers | binding signal [1]: 0.0429 % of ANNNNAAN 8-mers | binding signal [2]: 0.0289 % of ANNNNAAN 8-mers

AGAACAAG
binding signal (POU1 (OCT1 POU domain)): 0.0221 % of ANNNNAAN 8-mers | binding signal (POU2 (OCT2 POU domain)): 0.0334 % of ANNNNAAN 8-mers | binding signal [1]: 0.0219 % of ANNNNAAN 8-mers | binding signal [2]: 0.0231 % of ANNNNAAN 8-mers
